Screening results from PubChem BioAssay.
AmpC no deterg: AmpC beta-lactamase inhibition without detergent | P00811 | 0.52% of 330,000 active | AmpC nitrocefin hydrolysis, absorbance 480 nm, 0.0001% Triton | Potency, µM (doses to about 57.1 µM), without a hit: at the top dose activity change, negative = inhibition, usual class: inhibitors;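 further: plate controls were no compound for no effect and no enzyme for full effect; nearly all actives have a fitted effect of over 20% in size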
Target sequence (P00811 whole entry, looked up): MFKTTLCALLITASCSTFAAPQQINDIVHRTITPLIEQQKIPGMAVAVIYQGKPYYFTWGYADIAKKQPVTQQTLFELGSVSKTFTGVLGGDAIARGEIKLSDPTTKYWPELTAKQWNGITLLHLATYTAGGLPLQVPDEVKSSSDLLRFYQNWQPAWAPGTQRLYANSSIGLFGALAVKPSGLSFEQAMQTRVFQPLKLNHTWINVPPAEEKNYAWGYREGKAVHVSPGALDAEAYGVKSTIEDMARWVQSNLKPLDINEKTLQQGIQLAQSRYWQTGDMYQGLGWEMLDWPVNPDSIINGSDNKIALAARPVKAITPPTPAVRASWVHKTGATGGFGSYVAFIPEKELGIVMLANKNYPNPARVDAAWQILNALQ
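AmpC (5.3 nM in the dispensed reagent) in 20 mM phosphate pH 7.0 with 0.01% (detergent screen) or 0.0001% Triton X-100 was preincubated with compounds for 15 min at room temperature. Nitrocefin was then added from an 800 uM solution, and hydrolysis was followed at 480 nm.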
Sm TGR inh: S. mansoni TGR enzyme inhibition; AID 485364; 3% of 360,000 active; Q962Y6; Potency, µM (top dose mostly 114 µM), without a hit: at the highest dose activity change, negative = inhibition, most hits filed as inhibitors; purified TGR, DTNB reduction, TNB absorbance 405 nm; further: on the % scale 0 is the no-effect control and ±100 the full control effect; nearly all actives have a fitted effect of over 60% in size
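First, TGR (20 nM dispensed) and NADPH were mixed with compound. Second, a 15 min room-temperature incubation followed. Third, further NADPH and then DTNB were added to start the reaction. Finally, TNB absorbance was monitored kinetically.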
Pf growth 96h: inhibits malaria parasite growth, 96 h | P. falciparum luciferase reporter growth, 96 h | Potency, µM (top dose mostly 28.7 µM), without a hit: top-dose activity change, negative = inhibition, most hits filed as inhibitors | 6.9% of 320,000 active | AID 504834; further: on the % scale 0 is the no-effect control and ±100 the full control effect
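Luminescence readout: decreased luciferase signal marks inhibited growth of reporter-expressing P. falciparum in infected red cells (2% hematocrit, 0.05% parasitemia final), exposed to compound two generations (96 h, 37 C, 5% CO2).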
AmpC inh detg: blocks E. coli AmpC beta-lactamase in detergent assay; P00811; AmpC hydrolysis of nitrocefin, absorbance 480 nm, 0.01% Triton; Potency, µM (doses to about 114 µM), inactives show top-dose activity change, negative = inhibition, actives largely listed as inhibitors; 0.041% of 370,000 active; AID 485294;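 further: 0% = no-compound wells and -100% = no-enzyme wells; nearly all actives have a fitted effect of over 25% in size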
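20 mM phosphate pH 7.0 + 0.01% (detergent screen) or 0.0001% Triton X-100; 5.3 nM AmpC reagent; cpd preinc 15 min RT; nitrocefin (800 uM stock) to start; A480 q20 s × 4 min; Activity was normalised to no-enzyme and no-compound control wells.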
Pf growth 48h: inhibits P. falciparum growth in the first generation, 48 h; 5.9% of 310,000 active; AID 504832; Potency, µM (doses to about 28.7 µM), for inactives: top-dose activity change, negative = inhibition, actives largely listed as inhibitors; P. falciparum luciferase growth in erythrocytes, 48 h; further: on the % scale 0 is the no-effect control and ±100 the full control effect
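Luminescence readout; reporter = integrated firefly luciferase in P. falciparum. RBC culture at 2% hematocrit, 0.1% parasitemia final, 37 C/5% CO2; decreased signal taken as growth inhibition.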
SARS PLP yeast: SARS-CoV PLP inhibition in yeast; S. cerevisiae expressing SARS-CoV PLpro, growth rescue; Potency, µM (doses to about 32.9 µM), without a hit: at the top dose activity, positive = growth rescue, hits mostly activators; 0.19% of 330,000 active; AID 485353; calls by dose curve; further: 0% is about no effect; nearly all actives have a fitted effect of over 55% in size
* hit, by the source's call; ? = inconclusive; nt = no result given; [ ] = remark or other dose. Compounds with a hit are over-represented: about 12% of the library has one in this group of screens. Unless noted, the call rests on the fitted dose curve; in most records, active means well fitted curve in the direction sought with a large enough effect; inconclusive means small, poorly fitted or top-dose-only effect, or another doubt; inactive means no such curve, though single readings can be large; an effect the other way counts as inactive or inconclusive. Potency means the concentration at half of the fitted maximal effect.

SMILES	AmpC no deterg	Sm TGR inh	Pf growth 96h	AmpC inh detg	Pf growth 48h	SARS PLP yeast
COc1ccc(NC(=O)c2cc(=O)[nH]c3ccccc23)cc1	0%	1%	-1%	-5%	2%[0.00184 µM]	-2%
O=C(Nc1ccccc1C(=O)OCc1cc(=O)n2nc(C3CC3)sc2n1)c1cccc(Cl)c1	nt	7%	nt	16%	nt	nt
CSc1cccc(CN2CCC(CO)(Cc3ccccc3)CC2)c1	52%	16%	?	1%	?	-2%
NC(=O)c1c(NC(=O)c2ccncc2)sc2c1CCCCCC2	65%	-2%	2%	-8%	-12%	-2%
Cc1ccc(S(=O)(=O)N2CCC(=O)N(C(COCc3ccc(C(F)(F)F)cc3)C(C)C)CC2)cc1 (configuration not stated)	269%	-6%	10µM*	?	?	-17%
CCOc1ccc(CCNC(=O)C2CCCN(S(=O)(=O)c3c(C)n[nH]c3C)C2)cc1OCC (configuration not stated)	103%	-1%	4%	1%	8.3µM*	-4%
CCOC(=O)C1=C(O)/C(=C/c2cccc(OC)c2O)N=C1C	-18%	nt	27%	-4%	15%	1%
COc1cccc(NC(=O)c2cc([N+](=O)[O-])ccc2NC(=O)CNCC2CCCO2)c1 (configuration not stated)	-15%	3%	29%	-12%	?	1%
Cc1ccc(C(=O)N2CCN(C)CC2)cc1S(=O)(=O)N1CCCCC1	21%	0%	?	-16%	-12%	6%
COc1ccccc1OCC(=O)Nc1cc(C(F)(F)F)ccc1-n1cncn1	4%	0%	?	-13%	9.3µM*	-1%
Cc1cccc(-c2cnn(-c3cccc([N+](=O)[O-])c3)c2N)c1	-31%	-8%	96%	3%	40%	-7%
CCOC(=O)CCNc1n[nH]c(=O)[nH]c1=O	-7%	5%	0%	3%	6%	4%
Cc1cc(-c2n[nH]c(=S)n2/N=C/c2ccc(C)o2)n[nH]1	-11%	-15%	0%	-9%	-2%	0%
Cn1c(=O)c2c(ncn2CCN(CCO)Cc2ccccc2)n(C)c1=O	0%	45µM*	7.4µM*	-13%	7%	2%
CCOc1ccc2oc(=O)cc(CN3CCN(C(=O)c4ccc(Cl)cc4)CC3)c2c1	nt	-7%	nt	-7%	nt	nt
CCN(CC)c1ccc(C(=O)NNC(=O)CCl)cc1	-42%	20µM*	?	-4%	6.6µM*	8%
Cc1cc(NC(=O)Cc2ccccc2)nc2c1c(=O)oc1ccccc12	6.3µM*	4%	26%	?	12%	-8%
CCN1CCN(CCNC(=O)c2ccc(/C=C3/Sc4ccccc4N(Cc4ccccc4C)C3=O)cc2)CC1	210%	3%	15%	13%	12µM*	-2%
COc1ccc(CCNC(=O)Nc2cccc([N+](=O)[O-])c2)cc1	-42%	11%	13µM*	-13%	17%	1%
Cc1cc(C)cc(NS(=O)(=O)c2ccc3[nH]cc(C(=O)NCc4ccco4)c(=O)c3c2)c1	16µM*	40µM*	122%	-10%	?	10%
COc1ccc(CNC(=S)N2CCN(S(=O)(=O)c3cccc(F)c3)CC2)cc1	-20%	-13%	3.3µM*	3%	?	1%
CCOC(=O)[C@H]1[C@H]2COc3ccc(Br)cc3[C@@H]2N2C(=O)c3ccc(F)cc3NC(=O)[C@@]12C	-23%	-9%	?	-14%	?	-5%
